According to the supplement of paper PMC11732987, “Enantioselective OTUD7B fragment discovery through chemoproteomics screening and high-throughput optimisation” (Communications Chemistry, 2025):

Columns and labels:
Assay in all cases: log2 ratio of Biotin-Ahx-Ub-VS probe labelling (fragment/DMSO); higher = less target engagement (more negative = stronger competition), active = hit call of the paper (q ≤ 0.05, log2 ratio ≤ -1)
Conditions in all cases: compound concentration: 200 uM; treatment time: 3 h
[1] = target: USP34 (UniProt Q70CQ2)
Chain of USP34 (Q70CQ2 whole entry, the tested form may be a part): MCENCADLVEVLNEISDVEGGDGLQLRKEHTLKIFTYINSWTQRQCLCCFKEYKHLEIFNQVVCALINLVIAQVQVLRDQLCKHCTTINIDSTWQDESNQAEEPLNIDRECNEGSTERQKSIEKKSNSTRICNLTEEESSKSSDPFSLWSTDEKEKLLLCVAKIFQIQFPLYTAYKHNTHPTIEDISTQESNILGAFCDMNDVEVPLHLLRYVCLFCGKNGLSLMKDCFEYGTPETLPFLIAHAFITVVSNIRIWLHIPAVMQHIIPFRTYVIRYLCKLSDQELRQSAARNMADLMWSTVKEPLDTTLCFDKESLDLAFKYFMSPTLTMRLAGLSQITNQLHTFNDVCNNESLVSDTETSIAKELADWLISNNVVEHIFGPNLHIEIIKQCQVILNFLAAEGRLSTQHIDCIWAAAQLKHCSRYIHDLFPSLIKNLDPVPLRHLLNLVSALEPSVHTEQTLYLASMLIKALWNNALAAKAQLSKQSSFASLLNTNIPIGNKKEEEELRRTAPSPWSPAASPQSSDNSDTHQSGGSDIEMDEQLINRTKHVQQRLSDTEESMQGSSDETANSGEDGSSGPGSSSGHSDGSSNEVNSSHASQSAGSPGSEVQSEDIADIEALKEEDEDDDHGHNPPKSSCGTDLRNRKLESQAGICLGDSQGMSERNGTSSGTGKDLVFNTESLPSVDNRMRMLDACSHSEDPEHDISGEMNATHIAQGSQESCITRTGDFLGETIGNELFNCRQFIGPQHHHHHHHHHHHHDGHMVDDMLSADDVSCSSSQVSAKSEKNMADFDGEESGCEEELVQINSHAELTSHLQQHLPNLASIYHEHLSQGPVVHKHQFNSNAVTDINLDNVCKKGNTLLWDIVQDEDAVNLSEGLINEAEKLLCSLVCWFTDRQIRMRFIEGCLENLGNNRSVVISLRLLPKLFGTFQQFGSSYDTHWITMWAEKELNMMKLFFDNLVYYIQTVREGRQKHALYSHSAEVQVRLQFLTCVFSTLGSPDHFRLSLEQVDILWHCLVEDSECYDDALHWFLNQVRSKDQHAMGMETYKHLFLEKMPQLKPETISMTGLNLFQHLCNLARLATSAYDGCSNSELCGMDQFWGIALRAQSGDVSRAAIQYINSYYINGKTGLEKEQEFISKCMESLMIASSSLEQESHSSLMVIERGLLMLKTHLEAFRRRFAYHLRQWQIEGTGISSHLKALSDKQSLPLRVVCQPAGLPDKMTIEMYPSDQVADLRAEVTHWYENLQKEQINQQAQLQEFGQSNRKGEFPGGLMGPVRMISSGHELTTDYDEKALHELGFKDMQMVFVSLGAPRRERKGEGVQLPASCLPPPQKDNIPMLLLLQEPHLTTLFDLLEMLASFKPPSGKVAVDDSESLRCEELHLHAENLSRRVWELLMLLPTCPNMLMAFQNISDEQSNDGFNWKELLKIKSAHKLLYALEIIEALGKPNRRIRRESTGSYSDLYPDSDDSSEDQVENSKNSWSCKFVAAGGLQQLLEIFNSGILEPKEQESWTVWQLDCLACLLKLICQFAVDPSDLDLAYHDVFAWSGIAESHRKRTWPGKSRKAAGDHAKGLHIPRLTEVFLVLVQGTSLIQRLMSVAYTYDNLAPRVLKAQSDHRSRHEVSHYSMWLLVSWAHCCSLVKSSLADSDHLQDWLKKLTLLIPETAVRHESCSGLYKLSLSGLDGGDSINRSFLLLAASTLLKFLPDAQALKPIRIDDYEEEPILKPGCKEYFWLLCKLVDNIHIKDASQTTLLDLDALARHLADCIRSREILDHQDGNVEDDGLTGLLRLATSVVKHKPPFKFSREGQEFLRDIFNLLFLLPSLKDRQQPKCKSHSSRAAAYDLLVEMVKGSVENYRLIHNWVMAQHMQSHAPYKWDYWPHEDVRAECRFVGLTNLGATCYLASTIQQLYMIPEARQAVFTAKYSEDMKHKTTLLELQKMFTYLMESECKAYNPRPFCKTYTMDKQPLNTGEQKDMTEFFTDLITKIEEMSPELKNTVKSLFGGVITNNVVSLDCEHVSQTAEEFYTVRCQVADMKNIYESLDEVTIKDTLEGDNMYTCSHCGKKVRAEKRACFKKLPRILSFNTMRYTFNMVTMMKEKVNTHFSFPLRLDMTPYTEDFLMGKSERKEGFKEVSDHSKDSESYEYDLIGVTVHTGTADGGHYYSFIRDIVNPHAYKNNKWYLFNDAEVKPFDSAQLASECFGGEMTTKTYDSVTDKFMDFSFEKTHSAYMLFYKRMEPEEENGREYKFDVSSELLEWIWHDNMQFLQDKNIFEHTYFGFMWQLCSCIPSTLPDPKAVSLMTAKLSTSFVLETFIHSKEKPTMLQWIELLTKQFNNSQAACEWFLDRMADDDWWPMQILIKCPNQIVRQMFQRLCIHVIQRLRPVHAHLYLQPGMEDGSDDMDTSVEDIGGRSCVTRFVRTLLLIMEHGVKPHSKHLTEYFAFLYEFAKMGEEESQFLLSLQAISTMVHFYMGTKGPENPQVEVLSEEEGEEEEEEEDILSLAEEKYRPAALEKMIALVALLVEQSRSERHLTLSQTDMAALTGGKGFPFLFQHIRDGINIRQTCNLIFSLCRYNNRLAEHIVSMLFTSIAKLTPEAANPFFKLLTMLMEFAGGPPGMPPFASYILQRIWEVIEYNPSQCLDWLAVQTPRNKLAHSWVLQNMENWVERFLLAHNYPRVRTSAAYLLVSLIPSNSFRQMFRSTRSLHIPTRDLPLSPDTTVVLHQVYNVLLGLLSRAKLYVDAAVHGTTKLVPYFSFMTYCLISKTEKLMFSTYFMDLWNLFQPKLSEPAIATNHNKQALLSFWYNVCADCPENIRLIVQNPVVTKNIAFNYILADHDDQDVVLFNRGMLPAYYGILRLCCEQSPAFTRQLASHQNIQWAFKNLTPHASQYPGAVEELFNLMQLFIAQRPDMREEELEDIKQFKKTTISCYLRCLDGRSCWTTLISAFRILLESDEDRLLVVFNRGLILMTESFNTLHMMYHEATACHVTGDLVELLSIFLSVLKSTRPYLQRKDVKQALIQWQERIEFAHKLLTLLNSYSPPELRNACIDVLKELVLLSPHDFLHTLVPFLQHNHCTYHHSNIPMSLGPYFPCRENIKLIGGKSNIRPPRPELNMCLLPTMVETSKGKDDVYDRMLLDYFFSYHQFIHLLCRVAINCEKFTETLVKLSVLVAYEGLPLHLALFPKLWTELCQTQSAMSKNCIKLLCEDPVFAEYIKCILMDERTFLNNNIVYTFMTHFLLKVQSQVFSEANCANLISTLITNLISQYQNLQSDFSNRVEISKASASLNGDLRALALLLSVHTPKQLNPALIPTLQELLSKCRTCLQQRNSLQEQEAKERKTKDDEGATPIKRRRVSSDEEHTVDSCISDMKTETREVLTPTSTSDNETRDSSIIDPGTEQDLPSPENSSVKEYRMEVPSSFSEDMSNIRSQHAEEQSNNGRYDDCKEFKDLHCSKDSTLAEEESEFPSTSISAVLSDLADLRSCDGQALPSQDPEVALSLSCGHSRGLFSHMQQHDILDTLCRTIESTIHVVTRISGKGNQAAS
How it was run: (§1)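 Labelled DUBs from HEK293T lysate were NeutrAvidin-enriched, digested with LysC and trypsin, and run by diaPASEF LC-MS/MS. Before that, each 495 µg sample in Tris/CHAPS/IGEPAL buffer with protease inhibitors was treated in triplicate with fragment at 200 µM or vehicle for 3 h, then with Biotin-Ahx-Ub-VS at 0.5 µM final for 1 h. Values are average log2 ratios of fragment over vehicle by unpaired t-test, based on global-median-normalised Spectronaut label-free quantities from proteins with ≥2 unique peptides.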

[2] = target: T1, USP36 (UniProt Q9P275)
T1 sequence (whole entry): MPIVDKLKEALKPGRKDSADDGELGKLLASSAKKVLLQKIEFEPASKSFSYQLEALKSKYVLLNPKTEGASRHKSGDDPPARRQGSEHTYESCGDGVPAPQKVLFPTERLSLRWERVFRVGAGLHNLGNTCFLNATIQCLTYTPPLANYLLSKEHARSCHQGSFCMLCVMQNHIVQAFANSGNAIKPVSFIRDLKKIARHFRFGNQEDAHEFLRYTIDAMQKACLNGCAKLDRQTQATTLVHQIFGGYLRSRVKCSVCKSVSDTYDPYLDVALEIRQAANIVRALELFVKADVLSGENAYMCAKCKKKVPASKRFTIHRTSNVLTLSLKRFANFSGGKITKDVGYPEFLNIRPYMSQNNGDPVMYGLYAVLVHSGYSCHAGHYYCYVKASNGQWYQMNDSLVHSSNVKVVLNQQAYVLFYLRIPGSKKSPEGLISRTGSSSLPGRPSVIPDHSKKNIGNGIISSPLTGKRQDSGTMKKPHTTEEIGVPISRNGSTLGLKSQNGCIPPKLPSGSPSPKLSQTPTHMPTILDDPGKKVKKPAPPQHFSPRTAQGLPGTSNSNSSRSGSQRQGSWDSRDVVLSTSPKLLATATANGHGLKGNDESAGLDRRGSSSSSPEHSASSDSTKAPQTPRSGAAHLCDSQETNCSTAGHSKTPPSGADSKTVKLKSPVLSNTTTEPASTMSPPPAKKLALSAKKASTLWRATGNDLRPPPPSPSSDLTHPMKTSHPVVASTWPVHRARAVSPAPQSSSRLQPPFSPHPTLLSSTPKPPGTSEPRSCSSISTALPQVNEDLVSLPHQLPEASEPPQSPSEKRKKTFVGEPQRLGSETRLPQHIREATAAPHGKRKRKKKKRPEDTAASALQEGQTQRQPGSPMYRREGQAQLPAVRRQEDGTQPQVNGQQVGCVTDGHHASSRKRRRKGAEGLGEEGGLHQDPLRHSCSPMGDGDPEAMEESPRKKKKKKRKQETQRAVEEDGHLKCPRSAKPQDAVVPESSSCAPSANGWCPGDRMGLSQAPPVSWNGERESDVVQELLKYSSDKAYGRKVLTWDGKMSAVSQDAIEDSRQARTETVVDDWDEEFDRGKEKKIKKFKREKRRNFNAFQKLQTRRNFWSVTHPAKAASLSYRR
How it was run: as §1

[3] = target: T2, USP38 (UniProt Q8NB14)
T2 sequence (whole entry): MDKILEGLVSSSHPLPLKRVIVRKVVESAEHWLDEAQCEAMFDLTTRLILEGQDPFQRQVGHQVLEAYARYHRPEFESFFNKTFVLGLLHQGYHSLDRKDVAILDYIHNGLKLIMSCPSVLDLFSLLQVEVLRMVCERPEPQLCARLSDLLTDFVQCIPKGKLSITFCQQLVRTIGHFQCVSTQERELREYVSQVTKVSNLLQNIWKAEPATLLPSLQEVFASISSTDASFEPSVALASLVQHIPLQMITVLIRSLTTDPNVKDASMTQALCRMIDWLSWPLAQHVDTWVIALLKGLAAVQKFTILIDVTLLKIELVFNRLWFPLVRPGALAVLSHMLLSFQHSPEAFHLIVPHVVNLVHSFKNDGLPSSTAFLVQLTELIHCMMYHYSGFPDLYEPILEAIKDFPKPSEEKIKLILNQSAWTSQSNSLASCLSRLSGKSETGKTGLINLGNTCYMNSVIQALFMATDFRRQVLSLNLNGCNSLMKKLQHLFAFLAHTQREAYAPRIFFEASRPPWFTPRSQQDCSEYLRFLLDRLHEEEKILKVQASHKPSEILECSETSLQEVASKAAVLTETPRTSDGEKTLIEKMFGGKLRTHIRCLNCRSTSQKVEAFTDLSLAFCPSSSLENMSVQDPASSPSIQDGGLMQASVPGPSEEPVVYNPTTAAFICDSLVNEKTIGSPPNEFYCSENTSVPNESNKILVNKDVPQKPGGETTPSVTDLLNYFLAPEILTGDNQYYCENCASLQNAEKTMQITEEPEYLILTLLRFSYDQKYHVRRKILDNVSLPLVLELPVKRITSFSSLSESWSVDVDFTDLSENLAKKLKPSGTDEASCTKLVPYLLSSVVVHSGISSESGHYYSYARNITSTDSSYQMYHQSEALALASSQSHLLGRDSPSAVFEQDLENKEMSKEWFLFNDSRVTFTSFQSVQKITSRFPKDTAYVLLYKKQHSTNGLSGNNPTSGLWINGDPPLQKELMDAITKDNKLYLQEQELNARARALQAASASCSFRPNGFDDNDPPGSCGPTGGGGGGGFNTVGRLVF
How it was run: as §1

[4] = target: T3, USP39 (UniProt Q53GS9)
T3 sequence (whole entry): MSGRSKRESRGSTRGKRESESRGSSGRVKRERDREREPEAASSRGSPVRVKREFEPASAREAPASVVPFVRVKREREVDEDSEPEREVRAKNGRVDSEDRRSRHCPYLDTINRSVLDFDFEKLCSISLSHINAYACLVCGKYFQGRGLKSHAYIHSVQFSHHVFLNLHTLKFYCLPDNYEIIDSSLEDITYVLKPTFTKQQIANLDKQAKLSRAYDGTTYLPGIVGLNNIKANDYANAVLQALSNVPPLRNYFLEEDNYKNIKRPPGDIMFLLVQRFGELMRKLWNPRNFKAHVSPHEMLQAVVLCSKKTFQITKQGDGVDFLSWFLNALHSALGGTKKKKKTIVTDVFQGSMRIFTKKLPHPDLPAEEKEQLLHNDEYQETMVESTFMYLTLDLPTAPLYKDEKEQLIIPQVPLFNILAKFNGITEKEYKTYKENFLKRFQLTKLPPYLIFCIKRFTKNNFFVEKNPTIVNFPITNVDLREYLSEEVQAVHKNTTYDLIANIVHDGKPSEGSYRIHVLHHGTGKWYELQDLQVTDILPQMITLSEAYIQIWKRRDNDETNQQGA
How it was run: as §1

[5] = target: T4, USP4 (UniProt Q13107)
T4 sequence (whole entry): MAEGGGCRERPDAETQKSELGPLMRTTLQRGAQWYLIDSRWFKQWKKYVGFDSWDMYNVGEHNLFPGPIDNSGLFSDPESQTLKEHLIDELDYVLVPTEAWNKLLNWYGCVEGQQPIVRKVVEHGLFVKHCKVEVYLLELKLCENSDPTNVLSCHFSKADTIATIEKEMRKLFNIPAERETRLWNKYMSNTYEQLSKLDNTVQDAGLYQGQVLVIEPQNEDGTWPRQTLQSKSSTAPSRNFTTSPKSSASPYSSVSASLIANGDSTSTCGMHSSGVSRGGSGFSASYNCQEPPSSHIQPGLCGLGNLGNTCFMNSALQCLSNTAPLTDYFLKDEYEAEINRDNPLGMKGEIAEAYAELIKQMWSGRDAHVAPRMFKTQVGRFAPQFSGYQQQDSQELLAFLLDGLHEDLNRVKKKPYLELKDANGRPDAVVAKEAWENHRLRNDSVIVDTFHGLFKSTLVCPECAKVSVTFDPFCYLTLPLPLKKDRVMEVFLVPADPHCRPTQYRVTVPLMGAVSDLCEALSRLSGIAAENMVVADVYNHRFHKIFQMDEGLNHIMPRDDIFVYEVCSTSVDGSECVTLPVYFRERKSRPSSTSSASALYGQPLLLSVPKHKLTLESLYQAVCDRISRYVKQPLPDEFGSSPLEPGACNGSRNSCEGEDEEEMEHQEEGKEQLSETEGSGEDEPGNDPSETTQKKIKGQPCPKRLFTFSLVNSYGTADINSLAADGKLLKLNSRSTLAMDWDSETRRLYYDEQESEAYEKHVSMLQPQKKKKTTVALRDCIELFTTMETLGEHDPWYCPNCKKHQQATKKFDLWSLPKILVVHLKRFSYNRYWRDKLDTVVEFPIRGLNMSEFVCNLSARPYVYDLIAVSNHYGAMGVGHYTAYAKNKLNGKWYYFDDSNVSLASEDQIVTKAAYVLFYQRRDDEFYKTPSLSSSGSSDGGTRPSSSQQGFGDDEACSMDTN
How it was run: as §1

Measured: log2 ratio of Biotin-Ahx-Ub-VS probe labelling

Cc1c(C#N)c(NC(=O)CCl)n(Cc2ccco2)c1C
inactive: [1] -0.304 | [2] -0.0578 | [3] -0.297 | [4] -0.162 | [5] -0.372
